Data: PubChem BioAssay (Tox21)
Several values for one entry are separate records, joined by “and”; a condition that tells them apart may be missing. Equal values may be shown once. Results filed as inconclusive are left out. Where a call stands in place of a potency, no number is given. Activity calls are given as the source filed them. The call rests on the fitted dose curve; in most records, active means well fitted cell-killing curve with a large enough effect in the repeat runs; inconclusive means weak or mixed curves, or effect the other way; inactive means no such curve, though single readings can be large or run the other way.

Assay: qHTS assay for small molecule activators of the heat shock response signaling pathway - cell viability counter screen (AID 743209); further: nearly all actives have a fitted effect of over 50% in size
Details: HSE-bla HeLa viability, CellTiter-Glo luminescence, 5 h; series mostly up to 62.6 µM
Source text: U.S. Tox21 Program National Center for Advancing Translational Sciences [NCATS] NIH Chemical Genomics Center [NCGC] U.S. Environmental Protection Agency [EPA] National Institutes of Environmental Health Sciences [NIEHS] National Toxicology Program [NTP] U.S. Food and Drug Administration [FDA] Tox21 Assay Overview: Various chemicals, environmental and physiological stress conditions may lead to the activation of heat shock response/ unfolded protein response (HSR/UPR). There are three heat shock transcription factors (HSFs) (HSF-1, -2, and -4) mediating transcriptional regulation of the human HSR. To identify the compounds that activate HSR signaling, HSE-bla HeLa cell line (Invitrogen, Carlsbad, CA, USA) containing a beta-lactamase reporter gene under the control of the heat shock response elements was used to screen Tox21 10K compound library. The cytotoxicity of the Tox21 compound library against the HSE-bla HeLa cell line was tested in parallel by measuring the cell viability using CellTiter-Glo assay (Promega, Madison, WI) in the same wells.
Tox21 Assay Protocol Summary: The CellSensor HSE-bla HeLa cells (Invitrogen, Carlsbad, CA, USA) were dispensed at 1500 cells/6uL/well into 1536-well black wall/clear bottom plates using a Multidrop combi (Thermo Fisher Scientific, Waltham, MA) dispenser. After the assay plates were incubated at 37 C and 5% CO2 overnight, 23 nL of compounds dissolved in DMSO, positive controls or DMSO only was transferred to the assay plate by a Pintool station (Kalypsys, San Diego, CA). The plates were incubated at 37 C for 5 h. After 1 uL of LiveBLAzerTM B/G FRET substrate was added using a Flying Reagent Dispenser (FRD, Beckman Coulter, Indianapolis, IN, USA), the plates were incubated at room temperature for 2.5 h, and fluorescence intensity was measured by an Envision plate reader (PerkinElmer, Shelton, CT). For cell viability readout that measures cytotoxicity, 3 ul/well of CellTiter-Glo reagent was added into the assay plates using a FRD. After 30 min incubation at room temperature, the luminescence intensity in the plates was measured using a ViewLux (PerkinElmer) plate reader.
Potency means the concentration at half of the fitted maximal effect.

Row | SMILES | Potency
1 | [O]=[Zr] | inactive
2 | Cc1ccc(CCn2c3c(c4cc(Cl)ccc42)CN(C)CC3)cn1 | inactive
3 | CC(C)(c1cc(Br)c(OCCO)c(Br)c1)c1cc(Br)c(OCCO)c(Br)c1 | 17 µM (active)
4 | CCN(CC)CCOC(=O)C1(C2CCCCC2)CCCCC1 | inactive
5 | CCc1cccc(C)c1 | inactive
6 | CCCCCCCCCCCCCCCC | inactive
7 | COC(=O)NCCC[Si](OC)(OC)OC | inactive
8 | Cc1cccc(Br)c1 | inactive
9 | COc1cccc(CCc2ccccc2OCC(CN(C)C)OC(=O)CCC(=O)O)c1 (stereo not given) | inactive
10 | CCCOc1sc(C(=O)N2CCC(c3cc(CN)ccc3F)CC2)c(C)c1Br | 40 µM (active)
11 | CC(C)=C1CC[C@@H](C)CC1=O | inactive
12 | Cc1c(C(=O)O)cccc1[N+](=O)[O-] | inactive
13 | O=C1OC(OC(=O)c2cccnc2Nc2cccc(C(F)(F)F)c2)c2ccccc21 (stereo not given) | inactive
14 | CN1[C@@H]2CC[C@@H]1CC(OC(=O)C(CO)c1ccccc1)C2 (stereo not given in full) | inactive
15 | CC(C)N=C(N)/N=C(\N)Nc1ccc(Cl)cc1 | inactive
16 | NC(=O)c1ccccc1N | inactive
17 | Cc1c(C)n(Cc2ccccc2)c2ccc(C(=O)OCCN(C)C)cc12 | inactive
18 | CC(C)(C)CC(C)(C)c1ccccc1O | 55.2 µM (active)
19 | COC(=O)C1=C(C)NC(C)=C(C(=O)OCCCN2CCC(c3ccccc3)(c3ccccc3)CC2)C1c1cccc([N+](=O)[O-])c1 (stereo not given) | inactive
20 | c1ccc(Nc2cccc3ccccc23)cc1 | inactive

Row | SMILES | Potency
21 | C=CCCCCCCC=C | 49.1 µM (active)
22 | CCCCCCCCCCCCCC[n+]1ccccc1 | 30.9 µM (active)
23 | C=CC(=O)OCCOCC(CC)(COCCOC(=O)C=C)COCCOC(=O)C=C | 18.1 µM (active)
24 | CCCN(CCc1cccs1)[C@H]1CCc2c(O)cccc2C1 | inactive
25 | C/C=C/C(=O)Oc1c(CCCCCC(C)C)cc([N+](=O)[O-])cc1[N+](=O)[O-] | 24.5 µM (active)
26 | Clc1ccc(C(Cn2ccnc2)OCc2ccsc2Cl)c(Cl)c1 (stereo not given) | inactive
27 | CCCCCCCCCCCCOC(=O)c1cc(O)c(O)c(O)c1 | 13.7 µM (active) and 49 µM (active)
28 | CC1=C(/C=C/C(C)=C/C=C/C(C)=C/C(=O)Nc2ccc(O)cc2)C(C)(C)CCC1 | 20 µM (active) and 33.5 µM (active)
29 | COc1ccccc1OCCNCC(O)COc1cccc2[nH]c3ccccc3c12 (stereo not given) | inactive
30 | CC(CN(C)C)CN1c2ccccc2CCc2ccccc21 (stereo not given) | inactive
31 | CN(C)CCCN1c2ccccc2CCc2ccccc21 | inactive
32 | Cc1cn[nH]c1 | inactive
33 | ClC/C=C\CCl | inactive
34 | CC(=O)OC(OC(C)=O)c1ccc([N+](=O)[O-])o1 | 19.8 µM (active)
35 | CCN(CC)CCOc1ccc(C(O)(Cc2ccc(Cl)cc2)c2ccc(C)cc2)cc1 (stereo not given) | inactive
36 | Cc1ccc2ccc3cccc4ccc1c2c34 | inactive
37 | Cn1cnc2ncnc(N)c21 | inactive
38 | O=C1NCCN1CCN1CCC(c2cn(-c3ccc(F)cc3)c3ccc(Cl)cc23)CC1 | inactive
39 | CCCCN(CCCC)CCC(O)c1cc2c(Cl)cc(Cl)cc2c2cc(C(F)(F)F)ccc12 (stereo not given) | inactive
40 | O=S(=O)(O)CCCN1CCOCC1 | inactive
